TRPM1 prom inh = MITF TRPM1 promoter inhibition in SK-MEL-5 cells. SK-MEL-5 TRPM1 promoter luciferase, 24 h. AID 488899. hit rate 0.83% among 330,000. inhibition, % at 12.5 µM;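 active means mean inhibition across replicates of 60% or more, whatever share of single replicates reaches that level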
Shn3 inh set2 = reduces Shn3 3'UTR luciferase signal in osteoblasts; Clone20 osteoblast Shn3 3'UTR firefly luciferase, 24 h; inhibition, % at 12.5 µM; hit rate 0.52% among 360,000; AID 588674;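 active means mean inhibition of at least 75% with every replicate also reaching 75%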
TWEAK-Fn14 inh = blocks TWEAK-Fn14 interaction in a reporter cell assay; inhibition, % at 10 µM; hit rate 2% among 360,000; TWEAK-stimulated Fn14 reporter cells, luciferase luminescence, 8 h; in the data active means inhibition above about 50%
LMP1 NFkB inh = inhibitors of Epstein-Barr LMP1-induced NF-kappaB reporter; LMP1-induced NF-kappaB luciferase reporter cells, luminescence; inhibition, % at 12.5 µM; hit rate 0.69% among 350,000; AID 504558; in the data active means inhibition above about 41%
Peg3 prom inh = Peg3 promoter activity inhibition; inhibition, % at 20 µM; hit rate 1.7% among 360,000; AID 588405; HeLa PEG-Prom luciferase reporter, luminescence, overnight;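 active means inhibition of at least 50% at 20 µM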
TROY signal inh = inhibitors of TROY-dependent NF-kB signaling; Q293 LMP1-TROYcd NF-kB luciferase reporter, 4 h; inhibition, % at 10 µM; hit rate 0.98% among 360,000;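 active means compounds whose plate-normalised and pattern-corrected inhibition of the luciferase reporter signal at the single screening dose is 50% or more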
Hits are given with their value; n = inactive; u = inconclusive; x = no result shown. A selection: hits, their analogues and other compounds. The true share with any hit is near 4.1%.

SMILES	TRPM1 prom inh	Shn3 inh set2	TWEAK-Fn14 inh	LMP1 NFkB inh	Peg3 prom inh	TROY signal inh
C=C1[C@@H](O)[C@H](Cc2ccccc2)N(Cc2ccccc2Br)S1(=O)=O	n	n	67	n	97	n
COc1ccc2cc3c(N)nn(C(=O)C4CCC(C(C)(C)C)CC4)c3nc2c1 (stereo not drawn)	x	n	90	75	n	55
Nc1c(-c2ccccc2)cnn1-c1ccc(C(=O)O)cc1	n	n	54	n	n	n
Nc1cccnc1Oc1ccccc1F	n	n	n	n	n	68
CN(C)c1nc(C=C(C#N)C#N)c(Cl)n1-c1ccc(F)cc1	101	97	72	n	110	n
O=C(/C(=N/N=C/c1ccc(O)c(O)c1O)c1ccccc1)c1ccccc1	n	n	n	n	n	n
Cc1ccc(-c2nc(C(=O)NCCCN(C)C)cc3c2[nH]c2ccccc23)cc1	75.7	n	n	n	90.8	n
Clc1ccc(Nc2ncnc3ccc(Br)cc23)cc1	n	n	74	n	n	n
CCOC(=O)[C@]12CCCC=C1N(Cc1ccco1)C(=O)[C@H](CC(=O)NCCCCc1ccccc1)C2	x	x	n	x	x	n
O=C(NCc1ccc(F)cc1)c1cc(C2CCCN(C(=O)c3ccccn3)C2)on1 (stereo not drawn)	x	n	n	x	n	n
O=[N+]([O-])c1cc(/C=N\O)ccc1Oc1ccc(F)cc1	n	n	n	65	n	n
O=C(COc1ccccc1)NNc1c2ccccc2nc2ccccc12	n	n	n	n	n	n
CCOC(=O)C(=Cc1cc(=O)c(OC)co1)C(=O)OCC	98	n	98	n	106	n
CC(/C=C1\SC(=S)N(CCC(=O)Nc2cccc(C(=O)O)c2)C1=O)=C\c1ccccc1	n	n	n	n	n	n
O=C(Nc1nc(-c2ccccc2)c(-c2ccccc2)s1)c1ccc(S(=O)(=O)N2CCCC2)cc1	n	n	n	n	n	n
Clc1cc(Cl)c(OCCCCn2cncn2)c(Cl)c1	n	n	n	n	n	n
CCN(CC(=O)Nc1ccc2c(c1)OCCO2)C(=O)c1ccc([N+](=O)[O-])s1	71	n	n	n	n	n
COc1ccc(C(=O)NNC(=O)CSc2nnc(C)n2CC2CCCO2)cc1 (stereo not drawn)	n	n	n	n	n	n
CC(/C=C1\SC(=S)N(CCCC(=O)Nc2ccc(C(=O)O)cc2)C1=O)=C\c1ccccc1	n	n	50	n	n	n
COc1ccc(C(=O)C(CCCCC(CN(C)C)C(=O)c2ccc(OC)cc2)CN(C)C)cc1 (stereo not drawn)	n	n	n	n	n	n
Cc1cc(C)nc(SCC(=O)Nc2ccnc3ccccc23)n1	n	u	n	n	n	n
Cc1cccc(C(C)C)c1NC(=O)COC(=O)c1cccc(S(=O)(=O)N2CCc3ccccc3C2)c1	n	n	n	n	60	n
CC(=O)Nc1ccc(Nc2nc(C)c([N+](=O)[O-])c(N(C)c3ccccc3)n2)cc1	n	n	n	n	n	n
COc1ccc2cc3c(N)nn(C(=O)Cc4ccccc4OC)c3nc2c1	n	n	52	n	n	n
CC(Nc1c[nH]c(=O)[nH]c1=O)c1ccccc1 (stereo not drawn)	n	n	n	n	n	n
SMILES	TRPM1 prom inh	Shn3 inh set2	TWEAK-Fn14 inh	LMP1 NFkB inh	Peg3 prom inh	TROY signal inh
Cc1ccc(/C=C2\SC(=S)N(CCC(=O)N3CCCCC3)C2=O)cc1	n	n	n	n	n	n
Cc1cc2oc(=O)cc(-c3ccccc3)c2c(C)c1-c1ccc(O)cc1	n	n	n	n	n	53.5
CN(c1nc2ccccc2nc1Cl)S(=O)(=O)c1ccccc1	n	n	n	n	n	n
Cc1ccc2ncnc(Nc3cccc(C(=O)O)c3)c2c1	n	n	n	n	n	n
CCC(Oc1ccccc1)C(=O)N(C)CC(=O)N(CC(C)C)c1c(N)n(CC(C)C)c(=O)[nH]c1=O (stereo not drawn)	n	n	n	n	n	n
COc1ccc(-c2nc(C)ncc2-c2ccccc2)c(O)c1	n	n	n	43	n	n
O=C(Nc1ccc(Br)cc1)c1cccc(S(=O)(=O)Nc2ccccn2)c1	n	n	n	n	n	n
CCOc1ccc2c(C)nc(NC3=NC(C)(C)C=C(C)N3)nc2c1	n	n	n	n	n	n
CC(=O)N(CC#CCN(C(C)=O)c1ccccc1)c1ccccc1	x	n	n	n	n	n
COc1ccc(C)cc1NC(=O)c1ccccc1N(C)S(=O)(=O)c1ccccc1	n	n	n	n	n	n
Cc1ccccc1-c1nc(CS(=O)(=O)CC(=O)NC2CC2)c(C)o1	n	n	n	n	n	n
CN(C)S(=O)(=O)c1ccc(Cl)c(NC(=O)COC(=O)CCC2CCCCC2)c1	n	n	n	n	n	n
O=C(NCC1CCN(Cc2ccc(F)cc2)CC1)C1CCCN(c2ncnc3c2nc2n3CCCCC2)C1 (stereo not drawn)	n	n	n	n	n	n
CC(=O)Nc1ccc(/C(C)=N/Nc2nc(Nc3ccccc3)nc(N3CCOCC3)n2)cc1	n	n	n	n	n	n
COc1cc(C(=O)Nc2nc(-c3ccc(C)cc3)cs2)ccc1OCC(=O)N1CCOCC1	n	n	n	n	n	57
O=C(Nc1cc(S(=O)(=O)N2CCCCC2)ccc1Cl)c1ccccc1NS(=O)(=O)c1ccc(F)cc1	n	n	65	n	53	52
Cc1onc(-c2ccccc2Cl)c1C(=O)N1CCC(Cc2ccccc2)CC1	n	89	n	n	n	n
Cc1cc(C(=O)COC(=O)c2n[nH]c3ccccc23)c(C)n1CC1CCCO1 (stereo not drawn)	n	n	82	n	n	60
Cc1nn(-c2nc3ccccc3s2)c(C)c1Oc1ccccc1O	n	n	n	n	n	62
CCCN1CCC(NCc2cn(C)nc2-c2ccc(Oc3ccccc3)cc2)CC1	86	n	n	n	n	n
COc1ncnc2c1NC(=O)CS2	n	n	n	82	n	n
Cc1ccc(C(=O)O)cc1NS(=O)(=O)c1ccc2ccccc2c1	n	n	n	n	n	n
COc1ccc(OC)c(NC(=O)C(=O)N/N=C(\C)CC(=O)Nc2ccc(Cl)cn2)c1	n	n	n	n	n	n
CCOc1ccc(CCN2C(=S)N([C@@H](CC(C)C)CN3CCC[C@@H]3CN3C(=S)NC[C@@H]3Cc3ccccc3)C[C@@H]2Cc2ccc(O)cc2)cc1	x	n	n	x	n	n
Cc1ccc2nc(NC(=O)CCCC(=O)O)sc2c1	79.0	n	86.3	n	n	66.2
Cn1nc(C(C)(C)C)cc1NC(=O)C1(C)CCN1C(=O)C1(c2ccccc2)CC1 (stereo not drawn)	x	n	n	x	n	n
O=C(c1ccc(COc2ccccc2Cl)o1)N1CCCC1	n	n	n	47	n	n

Compound activity as filed in PubChem.
